Where a chain is given by its changes, count along the chain named.

Test in all cases: protein-binding microarray (PBM); PBM: ~300 nM protein, 6 mM HEPES pH 7.8, 80 mM KCl, 0.5 mM EDTA, 0.5 mM EGTA, 6% glycerol, 35 ng/ul poly-dIdC, 1% milk, 1 h, room temperature; Ap Aiptasia and Nv Nematostella (sea anemones) / Co Capsaspora / Aq Amphimedon (sponge) / Dm Drosophila / Hu human; RHD is the Rel homology domain; high values mean tight binding
Common to all, as to conditions: dsDNA, one strand shown

One test deals with T1, GST-Ap-NF-kB RHD (Exaiptasia pallida (Aiptasia), UniProt A0A913YAJ5 2-422).
T1 sequence: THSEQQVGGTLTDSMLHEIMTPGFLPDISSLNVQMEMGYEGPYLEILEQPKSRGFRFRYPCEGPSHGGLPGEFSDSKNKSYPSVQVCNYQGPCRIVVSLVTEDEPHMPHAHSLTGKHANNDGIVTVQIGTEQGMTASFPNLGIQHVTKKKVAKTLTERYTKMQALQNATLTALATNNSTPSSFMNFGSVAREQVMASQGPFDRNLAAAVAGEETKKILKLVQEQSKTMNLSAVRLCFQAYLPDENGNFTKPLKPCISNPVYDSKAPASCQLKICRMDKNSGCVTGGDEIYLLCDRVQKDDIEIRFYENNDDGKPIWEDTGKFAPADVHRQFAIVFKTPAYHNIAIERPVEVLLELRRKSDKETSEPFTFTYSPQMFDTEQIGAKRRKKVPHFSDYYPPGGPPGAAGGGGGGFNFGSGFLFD

For test [1], the target named is T2, GST-Nv-NF-kB (Cys allele) (Nematostella vectensis, UniProt E5G601 2-411).
T2 sequence: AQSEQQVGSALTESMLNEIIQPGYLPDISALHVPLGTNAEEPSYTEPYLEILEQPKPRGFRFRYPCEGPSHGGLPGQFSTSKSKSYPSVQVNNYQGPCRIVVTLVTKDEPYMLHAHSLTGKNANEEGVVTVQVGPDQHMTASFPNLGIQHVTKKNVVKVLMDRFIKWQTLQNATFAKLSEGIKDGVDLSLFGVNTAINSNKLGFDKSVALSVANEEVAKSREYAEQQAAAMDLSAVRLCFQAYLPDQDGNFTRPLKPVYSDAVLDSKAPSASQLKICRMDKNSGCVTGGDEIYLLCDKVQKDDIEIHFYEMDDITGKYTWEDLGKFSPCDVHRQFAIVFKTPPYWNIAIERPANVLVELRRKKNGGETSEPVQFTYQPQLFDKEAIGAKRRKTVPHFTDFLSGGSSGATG

For test [2], the target named is T3, GST-Nv-NF-kB (Ser allele) (Nematostella vectensis, UniProt A7UNT2 2-411).
T3 sequence: T2 sequence with Q21R, C66S, S207N, E215Q, V217A, E225K, A268E, D399E

Another test addresses T4, GST-Co-NF-kB (Capsaspora owczarzaki, UniProt F1ARL5 200-546).
T4 sequence: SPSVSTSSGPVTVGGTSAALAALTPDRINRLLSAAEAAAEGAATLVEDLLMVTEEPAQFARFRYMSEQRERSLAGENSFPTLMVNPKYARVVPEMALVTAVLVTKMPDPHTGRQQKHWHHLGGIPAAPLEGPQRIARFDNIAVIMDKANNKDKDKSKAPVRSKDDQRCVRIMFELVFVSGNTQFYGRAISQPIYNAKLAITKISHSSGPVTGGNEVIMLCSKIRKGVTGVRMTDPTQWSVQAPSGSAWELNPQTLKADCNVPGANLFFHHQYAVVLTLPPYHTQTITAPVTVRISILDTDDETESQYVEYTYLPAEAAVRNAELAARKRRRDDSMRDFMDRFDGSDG

The next test has as its target T5, GST-Dm-Relish (Drosophila melanogaster, UniProt Q94527 99-473).
T5 sequence: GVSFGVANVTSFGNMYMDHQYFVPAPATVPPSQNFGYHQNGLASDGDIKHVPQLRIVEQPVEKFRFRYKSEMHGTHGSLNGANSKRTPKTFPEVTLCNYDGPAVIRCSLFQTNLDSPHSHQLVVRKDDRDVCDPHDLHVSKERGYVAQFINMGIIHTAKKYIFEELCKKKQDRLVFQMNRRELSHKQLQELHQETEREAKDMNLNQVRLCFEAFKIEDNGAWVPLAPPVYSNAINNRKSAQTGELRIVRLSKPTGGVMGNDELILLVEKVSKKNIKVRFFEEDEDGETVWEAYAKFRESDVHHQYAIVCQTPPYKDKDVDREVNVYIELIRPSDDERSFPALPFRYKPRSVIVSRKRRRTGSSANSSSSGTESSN

The next test concerns the target T6, GST-Aq-NF-kB (Amphimedon queenslandica, UniProt A9Y5G7 2-389).
T6 sequence: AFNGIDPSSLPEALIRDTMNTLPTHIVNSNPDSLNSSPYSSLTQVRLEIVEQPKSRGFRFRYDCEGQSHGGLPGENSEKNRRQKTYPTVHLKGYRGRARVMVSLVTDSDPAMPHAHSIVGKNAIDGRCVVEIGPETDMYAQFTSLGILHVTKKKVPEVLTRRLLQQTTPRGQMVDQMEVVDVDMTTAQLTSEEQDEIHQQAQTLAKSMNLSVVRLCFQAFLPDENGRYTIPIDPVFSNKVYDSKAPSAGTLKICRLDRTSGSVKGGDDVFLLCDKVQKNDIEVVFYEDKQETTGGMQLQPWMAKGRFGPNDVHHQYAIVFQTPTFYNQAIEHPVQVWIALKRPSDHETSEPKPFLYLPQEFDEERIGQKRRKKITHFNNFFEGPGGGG

The target in another test is GST-Hu-p50 (Homo sapiens, UniProt P19838 7-356).
GST-Hu-p50, sequence (P19838 7-356): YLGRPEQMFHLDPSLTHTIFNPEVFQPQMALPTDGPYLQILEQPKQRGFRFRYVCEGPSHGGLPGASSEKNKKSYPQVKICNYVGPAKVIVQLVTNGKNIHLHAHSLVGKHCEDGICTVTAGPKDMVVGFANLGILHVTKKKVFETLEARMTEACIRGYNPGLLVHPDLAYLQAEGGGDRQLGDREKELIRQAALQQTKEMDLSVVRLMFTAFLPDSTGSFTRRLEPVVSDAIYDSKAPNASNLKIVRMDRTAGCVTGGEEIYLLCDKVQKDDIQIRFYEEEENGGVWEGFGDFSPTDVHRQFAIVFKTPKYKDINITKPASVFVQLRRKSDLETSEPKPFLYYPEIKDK

Regarding “CCGATTAACATCACCGTCCCCCCTGATGTTAATCGGGTCTTGATTCGCTTGACGCTGCTG”, the binding signal came to 4.94 z-score with GST-Ap-NF-kB RHD; 4.43 z-score in test [1]; 4.21 z-score in test [2]; 5.1 z-score with GST-Co-NF-kB; 4.4 z-score in the test with GST-Dm-Relish; 4.34 z-score in the test with GST-Aq-NF-kB. In addition, in the test with GST-Hu-p50, the binding signal amounted to 4.08 z-score.

As to “CCGATTAACATCAGGGGAAGACCTGATGTTAATCGGGTCTTGATTCGCTTGACGCTGCTG”, the binding signal with GST-Ap-NF-kB RHD stood at 5.91 z-score; in test [1], 7.98 z-score; in test [2], 6.51 z-score; in the test with GST-Co-NF-kB, 5.23 z-score; with GST-Dm-Relish it was 8.75 z-score; with GST-Aq-NF-kB, 7.72 z-score. In the test with GST-Hu-p50, this sequence displayed a binding signal of 4.98 z-score.

As to “CCGATTAACATCAAGATTTCCCCTGATGTTAATCGGGTCTTGATTCGCTTGACGCTGCTG”, the binding signal in the test with GST-Ap-NF-kB RHD is 8.78 z-score; in test [1], 10.4 z-score; in test [2], 13.2 z-score; with GST-Co-NF-kB, 9.09 z-score; with GST-Dm-Relish, 6.87 z-score; with GST-Aq-NF-kB, 7.44 z-score. In addition, in the test with GST-Hu-p50, the binding signal worked out at 7.38 z-score.

In the case of “CCGATTAACATCAGGGGGTGGTATGATGTTAATCGGGTCTTGATTCGCTTGACGCTGCTG”, the binding signal with GST-Ap-NF-kB RHD was 3.21 z-score; in test [1] it was 2.77 z-score; in test [2], 3.98 z-score; with GST-Co-NF-kB it was 2.91 z-score; with GST-Dm-Relish, 2.01 z-score; in the test with GST-Aq-NF-kB, 3.38 z-score. The sequence also registered a binding signal with GST-Hu-p50 of 3.67 z-score.

Consider “CCGATTAACATCAAACTTCCCCTTGATGTTAATCGGGTCTTGATTCGCTTGACGCTGCTG”, for which the binding signal with GST-Ap-NF-kB RHD stood at 6.88 z-score; in test [1], 9.28 z-score; in test [2], 9.81 z-score; with GST-Co-NF-kB it was 5.46 z-score; in the test with GST-Dm-Relish, 7.55 z-score; in the test with GST-Aq-NF-kB, 7.66 z-score. The binding signal in the test with GST-Hu-p50 stood at 6.98 z-score.

Consider “CCGATTAACATCAGGGGAAACACTGATGTTAATCGGGTCTTGATTCGCTTGACGCTGCTG”, for which the binding signal was 6.4 z-score with GST-Ap-NF-kB RHD; 8.15 z-score in test [1]; 9.65 z-score in test [2]; 7.63 z-score in the test with GST-Co-NF-kB; 9.02 z-score with GST-Dm-Relish; 7 z-score in the test with GST-Aq-NF-kB. In addition, the binding signal with GST-Hu-p50 is 6.08 z-score.

Consider “CCGATTAACATCAGGGAATCACATGATGTTAATCGGGTCTTGATTCGCTTGACGCTGCTG”, for which the binding signal with GST-Ap-NF-kB RHD stood at 1.95 z-score; in test [1], 2.66 z-score; in test [2] it was 2.47 z-score; with GST-Co-NF-kB, 2.22 z-score; in the test with GST-Dm-Relish, 9.15 z-score; in the test with GST-Aq-NF-kB it was 3.28 z-score. In the test with GST-Hu-p50, this sequence showed a binding signal of 1.14 z-score.

For “CCGATTAACATCAGGGGAGTACCTGATGTTAATCGGGTCTTGATTCGCTTGACGCTGCTG”, the binding signal was 7.52 z-score with GST-Ap-NF-kB RHD; 5.33 z-score in test [1]; 6.46 z-score in test [2]; 3.7 z-score with GST-Co-NF-kB; 7.86 z-score in the test with GST-Dm-Relish; 7.18 z-score in the test with GST-Aq-NF-kB. This sequence yielded a binding signal with GST-Hu-p50 of 4.93 z-score.

As for “CCGATTAACATCAGGGGATTGTATGATGTTAATCGGGTCTTGATTCGCTTGACGCTGCTG”, the binding signal in the test with GST-Ap-NF-kB RHD was 6.91 z-score; in test [1], 7.07 z-score; in test [2], 8.67 z-score; in the test with GST-Co-NF-kB it was 3.04 z-score; with GST-Dm-Relish, 4.19 z-score; with GST-Aq-NF-kB it was 5.12 z-score. This sequence also yielded a binding signal with GST-Hu-p50 of 6.01 z-score.

For the sequence “CCGATTAACATCACGGAACCCCCTGATGTTAATCGGGTCTTGATTCGCTTGACGCTGCTG”, the binding signal with GST-Ap-NF-kB RHD amounted to 7.51 z-score; in test [1], 4.89 z-score; in test [2], 6.13 z-score; with GST-Co-NF-kB it was 2.13 z-score; in the test with GST-Dm-Relish, 9.21 z-score; with GST-Aq-NF-kB, 5.54 z-score. In the test with GST-Hu-p50, this sequence displayed a binding signal of 5.79 z-score.

With “CCGATTAACATCAACTACCCCCCTGATGTTAATCGGGTCTTGATTCGCTTGACGCTGCTG”, the binding signal came out at 4.79 z-score in the test with GST-Ap-NF-kB RHD; 2.46 z-score in test [1]; 3.11 z-score in test [2]; 4.43 z-score in the test with GST-Co-NF-kB; 3.4 z-score with GST-Dm-Relish; 3.98 z-score with GST-Aq-NF-kB. In the test with GST-Hu-p50, the binding signal stood at 3.1 z-score.

Turning to “CCGATTAACATCAATTTCCCACCTGATGTTAATCGGGTCTTGATTCGCTTGACGCTGCTG”, the binding signal came out at 2.39 z-score with GST-Ap-NF-kB RHD; 3.38 z-score in test [1]; 3.89 z-score in test [2]; 2.84 z-score with GST-Co-NF-kB; 1.17 z-score with GST-Dm-Relish; 2.26 z-score in the test with GST-Aq-NF-kB. This sequence yielded a binding signal in the test with GST-Hu-p50 of 2.74 z-score.

Source of the values: publication PMC5700166.
